bCat KO growth – primary screen for growth suppressors in beta-catenin knockout HCT116 cells (colon tumor, human); AID 818, 2007; viability, % at 10 µM; HCT116 beta-catenin knockout viability, CellTiter-Glo, 60 h; stronger effect = lower value; actives 1.5% (n = 140,000);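 active = viability at or under a set limit, the compound median less 4 SD, cut at about 6% in these data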;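 also: 0% = Hyamine 1622 control at 20 µM and 100% = untreated cell control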
INS promoter inh – inhibitors of insulin promoter-driven GFP, primary screen, imaging, TRM-6 cells (human fetal islet line), eGFP reporter, cell count | inhibition, % at 2 µM | actives 0.9% (n = 130,000) | reporter expression induced with tamoxifen;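 active = inhibition above the mean plus 3 SD, with well images judged a real hit on visual review, cut at about 60% in these data, passing the limit was not always enough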
PTEN del growth – growth suppression of PTEN-null HCT116, primary screen, cell-based, CellTiter-Glo | actives 1.2% (n = 140,000) | HCT116 PTEN-null viability, 60 h; stronger effect = lower value | viability, % at 10 µM;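 active = viability at or below a set limit, 4 SD under the median of all tested compounds, cut at about 3.7% in these data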;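 also: PTEN knockout HCT116 line with beta catenin targeted HCT116 as companion control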
ROMK primary – ROMK potassium channel modulators, primary screen, cell-based, thallium flux, MLSMR library. ATP-sensitive inward rectifier potassium channel 1 (Homo sapiens), P48048. Tet-inducible ROMK, thallium flux fluorescence; actives lie on both sides. B-score at 10 µM. actives 2% (n = 130,000);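 active = signal ratio slope over the read window, or its plate-corrected B-score, at least 3 SD from the plate mean, either direction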;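 also: B-score of the F/F0 ratio slope over 7 to 12 s after thallium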
Target sequence (P48048 whole entry, looked up): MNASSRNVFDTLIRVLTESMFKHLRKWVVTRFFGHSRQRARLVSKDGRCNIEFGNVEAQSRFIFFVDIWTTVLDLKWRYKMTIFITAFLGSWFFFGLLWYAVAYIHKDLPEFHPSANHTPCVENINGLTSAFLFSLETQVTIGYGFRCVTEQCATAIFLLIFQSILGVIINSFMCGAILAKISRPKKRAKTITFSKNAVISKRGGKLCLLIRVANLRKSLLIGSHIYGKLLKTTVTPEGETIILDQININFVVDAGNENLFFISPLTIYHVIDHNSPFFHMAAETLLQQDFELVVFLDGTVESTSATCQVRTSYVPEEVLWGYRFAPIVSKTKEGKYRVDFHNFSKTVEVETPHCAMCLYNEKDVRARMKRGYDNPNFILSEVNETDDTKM
p97 ATPase inh – inhibitors of human p97 ATPase, primary screen, biochemical; inhibition, % at 8 µM; recombinant p97 ATPase, Kinase-Glo ATP luminescence, 3 h; AID 1481, 2009; actives 0.42% (n = 220,000); in the data active = inhibition above about 15%;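 also: 0% = DMSO vehicle and 100% = wells lacking enzyme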
L major viab – Leishmania major promastigote growth inhibition, primary screen | Leishmania major promastigotes, resazurin fluorescence viability | inhibition, % at 10 µM | actives 9% (n = 200,000) | AID 1063, 2008; in the data active = inhibition above about 50%;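 also: promastigotes grown with compound for 44 hours at 28 °C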
An asterisk follows results filed as active. Sampled rows, rich in hits. Any-hit rate of the full collection: about 10%.

Results for O=C(Nc1cc2c(cc1Br)OCCO2)c1ccco1 ?
bCat KO growth: 94; INS promoter inh: 26; PTEN del growth: 91; ROMK primary: 0.64; p97 ATPase inh: -3; L major viab: -1

What do the screens show for `COC(=O)CSc1nnc([C@H](Cc2ccccc2)NC(=O)OC(C)(C)C)o1`?
bCat KO growth: 104; PTEN del growth: 103; p97 ATPase inh: 3; L major viab: -2

What do the screens show for `CCOC(=O)CC1(c2ccccc2)CCOC(C)(C)C1` (stereo unspecified)?
bCat KO growth: 98; INS promoter inh: -3; PTEN del growth: 109; ROMK primary: 0.19; p97 ATPase inh: -9; L major viab: 3

How did COc1cccc(OC)c1OCCOc1ccc(C(=O)c2ccccc2)cc1 do in these assays?
bCat KO growth: 85; INS promoter inh: 10; PTEN del growth: 77; p97 ATPase inh: -1; L major viab: 33

Results for Cc1occc1C(=O)Nc1nn[nH]n1 ?
bCat KO growth: 109; INS promoter inh: 92*; PTEN del growth: 108; ROMK primary: 0.46; p97 ATPase inh: -1; L major viab: -3

What do the screens show for `Cc1cc(OCCN2CC(C)OC(C)C2)ccc1[N+](=O)[O-]` (stereo unspecified)?
bCat KO growth: 104; INS promoter inh: -31; PTEN del growth: 87; ROMK primary: 0.1; p97 ATPase inh: -1; L major viab: 76*

What do the screens show for `COc1cccc(Nc2nc(NCCO)c3ccccc3n2)c1`?
bCat KO growth: 33; INS promoter inh: 54; PTEN del growth: 41; ROMK primary: -0.68; p97 ATPase inh: 4; L major viab: 101*

Results for O=C(N/N=C\c1ccc([N+](=O)[O-])s1)c1cncc(Br)c1 ?
bCat KO growth: 3.4*; INS promoter inh: -30; PTEN del growth: 1.5*; p97 ATPase inh: 5; L major viab: 100*

How did COCC(C)NCc1ccc(OC)c(Br)c1 (stereo unspecified) do in these assays?
INS promoter inh: -27; ROMK primary: -0.97; p97 ATPase inh: 1; L major viab: -2

How did Cc1ccc2nc(-c3cccnc3)cc(C(=O)N3CCN(c4ccc([N+](=O)[O-])cc4)CC3)c2c1 do in these assays?
ROMK primary: 0.42; p97 ATPase inh: -2; L major viab: 16

How did CCCc1ccc(OCC(O)CN2CCN(c3ccccc3)CC2)cc1 (stereo unspecified) do in these assays?
bCat KO growth: 97; PTEN del growth: 96; ROMK primary: -0.52; p97 ATPase inh: -5; L major viab: 94*

How did COc1ccccc1-n1c(SCc2cc(=O)oc3cc(O)ccc23)nc2ccccc2c1=O do in these assays?
bCat KO growth: 85; INS promoter inh: 23; PTEN del growth: 85; ROMK primary: -1.5; p97 ATPase inh: 9; L major viab: 4

What do the screens show for `O=c1onc(-c2ccc(Cl)cc2Cl)n1-c1cccnc1`?
p97 ATPase inh: 2

Results for O=C(c1nnsc1S(=O)(=O)c1ccc(Cl)cc1)N1CCOCC1 ?
ROMK primary: -0.12; p97 ATPase inh: 6; L major viab: 100*

Results for Cn1c(Cc2ccccc2)nnc1SCC(=O)N1CCN(c2ccccc2)CC1 ?
bCat KO growth: 111; INS promoter inh: -143; PTEN del growth: 99; ROMK primary: 0.017; p97 ATPase inh: 1; L major viab: -4

What do the screens show for `Cc1cccc2cc(CN(C(=S)NCC(C)C)C3CCCC3)c(=O)[nH]c12`?
bCat KO growth: 78; INS promoter inh: 30; PTEN del growth: 83; p97 ATPase inh: 4; L major viab: 65*

What do the screens show for `CC(=O)c1ccc(NC(=S)Nc2cccc3cnccc23)cc1`?
p97 ATPase inh: 17*

How did O=C(COC(=O)c1nc(Cl)ccc1Cl)Nc1ccccc1OC(F)F do in these assays?
ROMK primary: 0.57; p97 ATPase inh: -2; L major viab: -2

Results for O=C(Nc1ccc(F)cc1)C(Sc1nc2ccccc2[nH]1)c1ccccc1 (stereo unspecified) ?
bCat KO growth: 2.7*; INS promoter inh: -88; PTEN del growth: 2.6*; p97 ATPase inh: -2; L major viab: 28

Assay outcomes deposited in PubChem by several laboratories.
